# High-throughput results deposited in PubChem BioAssay by Broad Institute.
# An excerpt weighted towards active compounds, which were near 6.7% of everything screened.
# Pf Dd2 growth: blocks growth of Plasmodium falciparum Dd2 parasites | P. falciparum Dd2 growth, SYBR Green, 72 h; hits give low values | activity change, % at 10 µM | 2.3% of 94,000 active | AID 1159554; in the data active = activity change below about -80%; inconclusive = no clear call, values can overlap the other calls
# T cruzi growth-1: T. cruzi proliferation inhibition | T. cruzi beta-gal in NIH3T3, GalScreen luminescence, 90 h | inhibition, % at 8.34 µM | 5.9% of 77,000 active | AID 624255;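 active = mean inhibition above about 93%, with at least 55% of replicates each passing it, limit read from the data, passing the limit was not always enough; inconclusive = only one of those two conditions holds; inactive = neither condition holds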
# C diff HTS: C. difficile growth inhibition; growth activity, negative = inhibition, % at 16 µg/mL (by protocol); 0.25% of 86,000 active; Clostridium difficile clinical isolate growth, OD600, 24 h; hits give low values;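 active = mean growth activity at or below -80% and every replicate also at or below -80%; inconclusive = mean at or below -80% but some replicate above -80%; inactive = mean growth activity above -80%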;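 also: 0% = DMSO wells and -100% = levofloxacin 16 µg/mL wells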
# T cruzi growth-2: Trypanosoma cruzi proliferation inhibition; AID 651739; inhibition, % at 8.35 µM; T. cruzi beta-gal in NIH3T3, GalScreen luminescence, 90 h; shares compounds with T cruzi growth-1; 72% of 5,600 active;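 active = mean replicate inhibition above about 95% and at least 55% of replicates individually reaching it, limit read from the data; inconclusive = only one of the two criteria is met; inactive = neither criterion is met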
# T cruzi growth-3: inhibitors of T. cruzi proliferation. shares compounds with T cruzi growth-1. T. cruzi beta-gal in NIH3T3, GalScreen luminescence, 90 h. inhibition, % at 2.09 µM. 21% of 5,600 active. AID 651740;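 active = mean inhibition above about 95%, with at least 55% of replicates also reaching it, limit read from the data; inconclusive = meets just one of the two conditions; inactive = meets neither condition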;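 also: plate controls were neutral control median for no effect and positive control median for full effect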
# 3T3 cytotox: kills mouse NIH/3T3 fibroblasts; shares compounds with T cruzi growth-1; cytotoxicity (signal decrease), % at 8.35 µM; NIH/3T3 viability, CellTiter-Glo ATP luminescence, 90 h; 14% of 5,600 active;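 active = mean signal decrease across replicates above about 35% based on untreated-well scatter, with enough replicates individually passing, limit read from the data; inconclusive = no rule stated though some were filed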;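 also: 0% = median of neutral control wells and 100% = median of positive control wells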
# NIH3T3 tox 2: kills mouse NIH/3T3 fibroblasts; shares compounds with T cruzi growth-1; NIH/3T3 viability, CellTiter-Glo ATP luminescence, 90 h; inhibition, % at 24.9 µM; 56% of 5,600 active; AID 651744;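 active = mean loss of cell viability signal at or above a set limit, and enough replicates individually reaching it; inconclusive = meets only the mean limit or only the replicate share; inactive = meets neither condition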;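 also: 0% = median of neutral control wells and 100% = median of positive control wells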
# * marks the source's active call; other numbers are inactive results; u = inconclusive; x = no result shown; ! = repeats disagree.
SMILES,Pf Dd2 growth,T cruzi growth-1,C diff HTS,T cruzi growth-2,T cruzi growth-3,3T3 cytotox,NIH3T3 tox 2
C[C@H]1CN([C@@H](C)CO)C(=O)c2cc(NC(=O)Nc3ccc(C(F)(F)F)cc3)ccc2O[C@H]1CN(C)Cc1ccc(C(F)(F)F)cc1,36,41,22,x,x,x,x
O=C(CCN1CCCCC1)NCC[C@H]1CC[C@@H](NC(=O)C2CC2)[C@@H](CO)O1,-8,x,6,x,x,x,x
O=C(Nc1ccc(-c2ccccc2)cc1)[C@H]1[C@H](CO)[C@H]2Cn3c(cccc3=O)[C@@H]1N2Cc1ccncc1,x,-37,x,x,x,x,x
O=C(C[C@H]1CC[C@H](NC(=O)Nc2ccccc2)[C@H](CO)O1)NCc1ccccn1,-54,-56,-6,x,x,x,x
C/C=C/c1ccc2c(c1)O[C@H](CN(C)Cc1ccccc1)[C@@H](C)CN([C@@H](C)CO)S2(=O)=O,-2,117*,8,100*,104*,14,104*
COc1cccc(NC(=O)N(C)C[C@@H]2Oc3ncc(C#Cc4ccccc4)cc3C(=O)N([C@@H](C)CO)C[C@@H]2C)c1,-48,u,0,100*,58,29,12
O=S(=O)(c1ccccc1)N1C[C@H]2[C@@H](c3ccccc31)[C@@H](CO)N2Cc1ccc2c(c1)OCO2,-47,101*,-5,101*,44,18,16
O=C(C1CCCC1)N1C[C@@H]2[C@H](c3ccccc31)[C@@H](CO)N2C(=O)c1cccnc1,18,39,-4,x,x,x,x
COc1ccc(NC(=O)N(C)C[C@H]2Oc3cc(-c4cccc(C(=O)N(C)C)c4)ccc3S(=O)(=O)N([C@H](C)CO)C[C@@H]2C)cc1,-36,x,-1,x,x,x,x
C[C@@H]1CN([C@H](C)CO)C(=O)Cc2cc(NC(=O)C3CCCCC3)ccc2O[C@H]1CN(C)C(=O)Nc1ccc(F)cc1,13,2,-3,x,x,x,x
O=C(Nc1cccc(F)c1)N1CCCCN2[C@@H](CO)[C@H](c3ccc(C#CC4CC4)cc3)[C@@H]2C1,-19,u,49,93,102*,105*,106*
COc1ccc(C#Cc2ccc([C@H]3[C@@H](CO)N4CCCCN(C(=O)Nc5ccccc5)C[C@@H]34)cc2)cc1,-32,125*,-6,111*,114*,12,30*
CO[C@@H](CN(C)S(=O)(=O)c1ccc(C)cc1)[C@@H](C)CN(Cc1ccccc1Cl)[C@H](C)CO,-36,100*,x,95*,32,u,51*
Cc1cccc(-c2ccc([C@H]3[C@@H](CO)N4CCCCN(S(=O)(=O)c5cn(C)cn5)C[C@@H]34)cc2)c1,6,-40,-9,x,x,x,x
CC=Cc1ccc2n(c1=O)C[C@H]1[C@H](CO)[C@@H](C(=O)Nc3ccc(-c4ccccc4)cc3)N(C(C)=O)[C@@H]21 (mixture of isomers),8,-1,9,x,x,x,x
COc1ccc(C#Cc2ccc3c(c2)[C@@H]2[C@@H](CCN2C(C)=O)[C@H](CO)N3)cc1,-36,x,-6,x,x,x,x
COc1ccc(S(=O)(=O)Nc2ccc3c(c2)C(=O)N([C@@H](C)CO)C[C@H](C)[C@@H](CN(C)Cc2ccc(C(=O)Nc4ccccc4N)cc2)O3)cc1,-56,51,-5,x,x,x,x
COc1ccc(CN(C)C[C@H]2Oc3c(NC(=O)c4nc5ccccc5s4)cccc3C(=O)N([C@@H](C)CO)C[C@@H]2C)cc1,-42,92,7,x,x,x,x
C[C@H](CO)N1C[C@H](C)[C@@H](CN(C)Cc2ccc(C(=O)Nc3ccccc3N)cc2)OCc2cnnn2CCCC1=O,-14,110*,-4,106*,89,4,u
C/C=C/c1ccc2c(c1)O[C@H](CN(C)Cc1ccc(F)cc1)[C@H](C)CN([C@@H](C)CO)S2(=O)=O,3,59,-8,x,x,x,x
C[C@H]1CN([C@@H](C)CO)S(=O)(=O)c2ccc(C#Cc3ccccc3F)cc2O[C@@H]1CN(C)C(=O)Cc1cccnc1,-59,81,-1,x,x,x,x
C[C@@H]1CCCCO[C@H](CN(C)C(=O)CCCN(C)C)[C@H](C)CN([C@H](C)CO)C(=O)c2cc(NC(=O)Nc3cccc4ccccc34)ccc2O1,-86*,79,5,x,x,x,x
